Experimental data from PubChem BioAssay.
The source made the active and inactive calls. Unless noted, how the calls were made is not given here.

Legend:
[1] = A549 cell viability effects, profiling panel, calcein-AM fluorescence, 48 h, basal (AID 1162); conditions: higher = more signal; further: test concentration not given here
[2] = adipocyte viability effects, profiling panel, cell-based, 3T3-L1 adipocytes, calcein-AM fluorescence, 48 h, basal (AID 1163); conditions: 3T3-L1 adipocytes viability, higher = more signal; further: test concentration not given here
[3] = HepG2 cell viability effects, profiling panel, calcein-AM fluorescence, 48 h, basal (AID 1164); conditions: higher = more signal; further: test concentration not given here
[4] = MM1S cell viability effects, profiling panel, calcein-AM fluorescence, 48 h, basal (AID 1165); conditions: higher = more signal;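 further: viability of MM1S multiple myeloma cells under basal unstimulated conditions; test concentration not given here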
[5] = basal RPMI8226 viability, no added stimulus, profiling panel, cell-based, calcein-AM fluorescence, 48 h, PK04 Diversity Set (AID 1166); conditions: RPMI8226 myeloma viability, higher = more signal;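 further: cells grown under basal conditions without added stimulus; test concentration not given here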
[6] = basal HepG2 mitochondrial membrane potential changes, profiling panel, cell-based, JC-1 fluorescence, 24 h, 100 nL compound (AID 1167); conditions: higher = more signal; further: test concentration not given here
[7] = basal 3T3-L1 adipocyte mitochondrial potential changes, profiling panel, cell-based, JC-1 fluorescence, 3T3-L1 adipocytes, 24 h, 100 nL compound (AID 1168); conditions: JC-1 mitochondrial fluorescence, higher = more signal, called active from +8 up or from −8 down; further: test concentration not given here
[8] = basal RPMI8226 mitochondrial membrane potential changes, profiling panel, cell-based, JC-1 fluorescence, 24 h, 100 nL compound (AID 1169); conditions: RPMI8226 myeloma, JC-1 mitochondrial potential fluorescence, higher = more signal; further: test concentration not given here
[9] = basal MM1S mitochondrial membrane potential changes, profiling panel, cell-based, JC-1 fluorescence, 24 h, 100 nL compound (AID 1170); conditions: higher = more signal; further: test concentration not given here
[10] = A549 lung cancer cell viability effects, profiling panel, resazurin fluorescence, 24 h, PK04 Diversity Set (AID 1171); conditions: higher = more signal, called active from +8 up or from −8 down; further: test concentration not given here
[11] = HepG2 liver cancer cell viability effects, profiling panel, resazurin fluorescence, 24 h, PK04 Diversity Set (AID 1172); conditions: higher = more signal; further: test concentration not given here
[12] = basal S. cerevisiae growth modulation, no modifier, primary screen, OD600, strain BY4716, 24 h, basal condition (AID 1173); conditions: OD600, 24 h, higher = more signal, called active from +8 up or from −8 down
[13] = MM1S myeloma cell viability, profiling panel, resazurin fluorescence, basal, 24 h, PK04 Diversity Set (AID 1174); conditions: higher = more signal, called active from +8 up or from −8 down;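 further: MM1S multiple myeloma cell line; test concentration not given here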
[14] = molecular target: Dihydroorotate dehydrogenase (quinone), mitochondrial (Plasmodium falciparum (isolate 3D7)) (UniProt Q08210); test: PfDHODH enzyme inhibitors, primary screen, biochemical, C-terminal His tag, absorbance 600 nm (AID 1175); conditions: DCIP absorbance 600 nm, higher = more signal, called active from +8 up or from −8 down;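 further: recombinant parasite enzyme with a five histidine tag at its C terminus; test concentration not given here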
Dihydroorotate dehydrogenase (quinone), mitochondrial (Plasmodium falciparum (isolate 3D7)), sequence (Q08210 whole entry, looked up): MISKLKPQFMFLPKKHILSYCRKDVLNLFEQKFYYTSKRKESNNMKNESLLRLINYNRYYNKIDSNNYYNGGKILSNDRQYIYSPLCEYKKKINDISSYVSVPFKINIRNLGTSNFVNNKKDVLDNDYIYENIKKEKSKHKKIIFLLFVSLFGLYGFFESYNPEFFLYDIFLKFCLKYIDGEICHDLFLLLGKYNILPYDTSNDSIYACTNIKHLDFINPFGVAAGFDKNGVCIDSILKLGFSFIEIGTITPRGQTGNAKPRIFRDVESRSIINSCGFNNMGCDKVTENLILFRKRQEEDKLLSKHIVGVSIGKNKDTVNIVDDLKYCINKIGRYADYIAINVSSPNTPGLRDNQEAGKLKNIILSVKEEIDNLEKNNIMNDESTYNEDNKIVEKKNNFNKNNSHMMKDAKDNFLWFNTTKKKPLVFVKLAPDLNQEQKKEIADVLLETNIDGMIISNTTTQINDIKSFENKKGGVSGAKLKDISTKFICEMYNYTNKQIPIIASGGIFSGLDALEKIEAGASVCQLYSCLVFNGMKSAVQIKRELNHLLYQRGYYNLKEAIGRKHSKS

[15] = P. aeruginosa biofilm formation inhibitors, primary screen, strain PAO1, LB-PBS medium, absorbance 600 nm (AID 1176); further: test concentration not given here; conditions: P. aeruginosa PAO1 growth/biofilm, A600, 12 h; higher = more signal
[16] = S. cerevisiae RM11-1a growth modifiers, primary screen, strain RM11-1a, OD600, basal, 24 h (AID 1177); conditions: OD600, 24 h, higher = more signal, called active from +8 up or from −8 down;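 further: cultures grown under basal conditions with no added stressor; test concentration not given here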
[17] = E. coli acrAB mutant growth effects, primary screen, E. coli filamentation inducers, strain DRC39, OD650, 24 h (AID 1178); conditions: higher = more signal, called active from +8 up or from −8 down;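 further: growth measured as culture turbidity by optical density at 650 nm; test concentration not given here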
[18] = E. coli acrAB mutant growth effects, primary screen, E. coli filamentation inducers, strain DRC39, OD650, 48 h (AID 1179);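 further: screen aims at cell division blockers that make cells filament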; conditions: E. coli DRC39 delta-acrAB growth, higher = more signal, called active from +8 up or from −8 down
[19] = RPMI8226 myeloma cell viability, profiling panel, resazurin fluorescence, basal, 24 h, PK04 Diversity Set (AID 1180); conditions: higher = more signal;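 further: RPMI8826 multiple myeloma cell line at 5000 cells per well; test concentration not given here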
[20] = molecular target: E3 ubiquitin-protein ligase XIAP (Homo sapiens) (UniProt P98170); test: XIAP binders, primary screen, biophysical, small-molecule microarray, fluorescence 635 nm (AID 1181); conditions: small-molecule microarray binding, higher = more signal;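 further: score merges 667 nm emission and signal to noise over triplicate slides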
E3 ubiquitin-protein ligase XIAP (Homo sapiens), sequence (P98170 whole entry, looked up): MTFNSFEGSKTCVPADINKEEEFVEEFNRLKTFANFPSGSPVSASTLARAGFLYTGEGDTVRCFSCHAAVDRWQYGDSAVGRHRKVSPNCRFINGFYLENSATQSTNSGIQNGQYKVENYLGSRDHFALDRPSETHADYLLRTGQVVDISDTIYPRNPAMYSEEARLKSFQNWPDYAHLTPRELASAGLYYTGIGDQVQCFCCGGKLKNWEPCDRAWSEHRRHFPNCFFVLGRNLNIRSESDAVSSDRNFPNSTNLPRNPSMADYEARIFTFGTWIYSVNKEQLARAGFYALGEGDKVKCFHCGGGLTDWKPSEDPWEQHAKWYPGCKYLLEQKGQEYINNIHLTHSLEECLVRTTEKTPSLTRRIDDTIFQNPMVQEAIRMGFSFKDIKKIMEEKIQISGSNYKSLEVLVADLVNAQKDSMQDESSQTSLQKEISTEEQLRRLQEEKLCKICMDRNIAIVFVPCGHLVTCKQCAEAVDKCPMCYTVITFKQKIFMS

Row | Compound | z-score [1] | z-score [2] | z-score [3] | z-score [4] | z-score [5] | z-score [6] | z-score [7] | z-score [8] | z-score [9] | z-score [10] | z-score [11] | z-score [12] | z-score [13] | composite z-score [14] | z-score [15] | z-score [16] | z-score [17] | z-score [18] | z-score [19] | composite z-score [20]
1 | COc1ccc([Si](C)(C)[C@@H]2[C@@H](CC(=O)N(CCO)Cc3ccccc3)O[C@]3(C(=O)N(C)c4c(Br)cc(C)cc43)[C@H]2C)cc1 | -2.07 | -0.0228 | -2.44 | -2.75 | -4.38 | -2.82 | -0.68 (inactive) | -1.17 | -2.11 | -0.99 (inactive) | -1.57 | -0.951 (inactive) | -1.79 (inactive) | 0.216 (inactive) | 0.802 (inactive) | 1.64 (inactive) | -0.109 (inactive) | -0.75 (inactive) | -2.21 | -0.174
2 | COCCCNC(=O)[C@]1(CCS(=O)(=O)c2ccccc2)N=C(c2ccc(OCCCO)cc2)O[C@@H]1c1ccccc1 | 1.73 | 0.151 | 0.9 | -0.223 | -0.7 | 2.64 | 0.0968 (inactive) | -0.74 | -0.801 | -0.243 (inactive) | 0.484 | -0.324 (inactive) | 0.294 (inactive) | 0.888 (inactive) | -0.0304 (inactive) | -0.588 (inactive) | 0.604 (inactive) | 0.607 (inactive) | -0.0847 | 0.209
3 | COc1cc(NN2C(C(O)c3ccc(I)cc3)C=CC3C(=O)N(C)C(=O)C32)cc(OC)c1OC (stereo not given) | -0.0595 | 0.459 | 0.196 | -0.07 | 0.24 | -0.461 | 0.0122 (inactive) | -0.335 | -0.311 | -1.42 (inactive) | -1.7 | 0.643 (inactive) | -0.297 (inactive) | -0.698 (inactive) | 1.08 (inactive) | -0.377 (inactive) | 0.168 (inactive) | -0.413 (inactive) | -0.786 | 0.346
4 | C=CCOC(=O)[C@H]1[C@@H]2C(=O)O[C@@H](c3ccccc3)[C@@H](c3ccccc3)N2[C@@H](c2ccc(OCCOC(=O)[C@H]3C[C@H]4C(=O)N[C@@H](CCCCN(C)C)C(=O)N4[C@H]3c3ccc(O)cc3)cc2)[C@]12C(=O)Nc1ccccc12 | -0.514 | 1.04 | -0.434 | -1.54 | -0.0817 | -1.63 | 0.665 (inactive) | -0.838 | -0.391 | 0.232 (inactive) | 0.569 | -2.35 (inactive) | 0.95 (inactive) | 0.279 (inactive) | -0.723 (inactive) | 0.719 (inactive) | 0.172 (inactive) | -0.739 (inactive) | 0.828 | 0.0425
5 | CCCCC(CC)C(O)C1C=CC2C(=O)NC(=O)C2N1Nc1ccccn1 (stereo not given) | 0.373 | -0.131 | 1.12 | -0.11 | 0.581 | 0.0822 | -0.506 (inactive) | 0.713 | -0.792 | -0.858 (inactive) | -1.39 | 0.332 (inactive) | -1.51 (inactive) | 0.56 (inactive) | 1.2 (inactive) | 0.852 (inactive) | -0.486 (inactive) | -0.112 (inactive) | -0.675 | 0.24
6 | CC(=O)NCCCC[C@@H]1NC(=O)[C@@H]2C[C@H](C(=O)NCCCC[N+](C)(C)C)[C@H](c3cccc(OCCO)c3)N2C1=O | -1.05 | -1.28 | -0.776 | -0.265 | -1.95 | -0.851 | -0.0939 (inactive) | 0.287 | 0.235 | -0.485 (inactive) | -0.44 | 1.41 (inactive) | -1.56 (inactive) | -22.3 (active) | 0.876 (inactive) | 0.954 (inactive) | -0.0845 (inactive) | -0.629 (inactive) | -0.803 | 0.142
7 | C=CC[C@@]1(C(=O)NCCN2CCOCC2)N=C(c2ccc(OCCCO)cc2)O[C@@H]1c1ccccc1 | -0.181 | 0.458 | -0.253 | 0.672 | 0.418 | 0.603 | -0.672 (inactive) | 0.574 | 0.4 | 1.28 (inactive) | 0.255 | -0.0792 (inactive) | 0.275 (inactive) | 1.61 (inactive) | 1.13 (inactive) | 1.45 (inactive) | 0.297 (inactive) | -0.483 (inactive) | 0.482 | -0.237
8 | COC(=O)[C@@]1(Cc2ccc(OC)cc2)[C@H]2c3cc(C(=O)N4CCCC4)n(CCF)c3C[C@H]2CN1C(=O)c1ccccc1 | -1.41 | 1.71 | -0.336 | 0.0026 | -1.05 | 3.33 | -1.65 (inactive) | -0.178 | -0.0401 | -1.55 (inactive) | -0.952 | 1.1 (inactive) | -2.21 (inactive) | 0.0648 (inactive) | 1.06 (inactive) | 0.977 (inactive) | -1.52 (inactive) | -1.09 (inactive) | -1.72 | -0.0471
9 | COCCOC(=O)N1C(=O)[C@@]2(c3cc(C#CC4(O)CCCCCC4)ccc31)[C@H](C(=O)N1CCN(c3ncccn3)CC1)[C@H]1C(=O)O[C@H](c3ccccc3)[C@H](c3ccccc3)N1[C@@H]2c1ccc(O)cc1 | 1.09 | 0.146 | 0.871 | -1.12 | -0.372 | -0.641 | 0.799 (inactive) | -0.57 | 0.532 | 0.445 (inactive) | -0.597 | 1.04 (inactive) | -0.0906 (inactive) | 0.59 (inactive) | 0.545 (inactive) | 2.1 (inactive) | -0.19 (inactive) | 0.37 (inactive) | 0.74 | -0.177
